Source: PubChem BioAssay AID1845226 (National Center for Advancing Translational Sciences (NCATS), 2023)
Results filed as inconclusive are left out. Entries that show only a call come without a potency. Activity calls are given as the source filed them. Calls come from the whole dose curve; as a rule, active = well fitted inhibition curve with a large enough effect; inconclusive = small, poorly fitted or top-dose-only effect; inactive = no such curve, though single readings can be large or run the other way.

Assay: Confirmatory fluorescence-based thiol-reactive (MSTI) qHTS assay for identification of artifact compounds
Conditions: MSTI thiol-reactivity probe, 1 h; series mostly up to 39.2 µM
Method in brief: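 Concentration–response testing used 4 uM MSTI. Signal read at Ex 525/Em 598 nm after one hour in darkness at ambient temperature.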
Potency is the fitted concentration of half-maximal effect.

Row | Compound | Potency
1 | O=C(NCc1ccccc1)C1(C(F)(F)F)C/C(=C\CCO)CCCO1 (stereo not drawn) | inactive
2 | COc1ccc(CNC(=O)CCc2c(C)nc3c4cccnc4nn3c2C)cc1 | inactive
3 | CCOc1ccc(CNC(=O)c2ccc3nc(CC)c(CC)nc3c2)cc1OC | inactive
4 | Cc1ccc2cccc(NC(=O)c3ccc(-c4cccc([N+](=O)[O-])c4)o3)c2n1 | inactive
5 | Cc1ccc(NC(=O)NCC2CCN(Cc3cccc(Cl)c3)CC2)cc1Cl | inactive
6 | O=c1cc(-c2cc(O)c(O)c(O)c2)oc2cc(O)cc(O)c12 | 12.2 µM (active)
7 | CCOC(=O)C(C)Sc1ccc2nnc(-c3ccc(F)cc3)n2n1 (stereo not drawn) | inactive
8 | Cc1c(C(=O)OCCOc2ccccc2)[nH]c2c1C(=O)CC(c1ccccc1)C2 (stereo not drawn) | inactive
9 | CCOC(=O)c1ccc(N2CCN(c3ccc(F)cc3)CC2)c(NC(=O)Nc2cccc(OC)c2)c1 | inactive
10 | Cc1ccc(Cn2cc(CCC(=O)NC3CCCCC3)c3ccccc32)cc1 | inactive
11 | CC[C@H]1OC(=O)[C@H](C)[C@@H](O[C@H]2C[C@@](C)(OC)[C@@H](O)[C@H](C)O2)[C@H](C)[C@@H](O[C@@H]2O[C@H](C)C[C@H](N(C)C)[C@H]2O)[C@](C)(O)C[C@@H](C)C(=O)[C@H](C)[C@@H](O)[C@]1(C)O | inactive
12 | COc1ccc(NC(=O)N2CCc3c(sc4c3CCCC4)C2c2ccccc2OC)cc1 (stereo not drawn) | inactive
13 | c1coc(-c2nc3cc4ccccc4cc3nc2-c2ccco2)c1 | 0.97 µM (active)
14 | COc1ccc(Nc2nc(Nc3ccc(OC)cc3OC)nc(N3CCOCC3)n2)c(OC)c1 | 6.12 µM (active)
15 | COc1ccc(NC(=O)C(C)n2nc(-c3cc(C)ccc3C)c3c(c2=O)CCCC3)cc1 (stereo not drawn) | inactive
16 | O=C(O)c1ccc(-n2c(/C=C\c3ccc(O)cc3)nc3ccccc3c2=O)cc1 | inactive
17 | Cc1cn(C2CCC(CO)O2)c(=O)[nH]c1=O (stereo not drawn) | inactive

Row | Compound | Potency
18 | CCOC(=O)C1CCN(c2nc3ccccc3nc2Cl)CC1 | inactive
19 | O=C1CCCC2=C1C(c1[nH]ncc1Cl)NC(=NCCc1ccccc1)N2 (stereo not drawn) | inactive
20 | Oc1ccc(-c2nc3ccc(Cl)cn3c2Nc2ccc3c(c2)OCO3)cc1 | 0.77 µM (active)
21 | CC(C)(C)C(=O)NC1(C(F)(F)F)C(=O)Nc2c1c(=O)[nH]c(=O)n2-c1ccccc1 (stereo not drawn) | inactive
22 | CC(C)C(=O)OC1=CN(Cc2ccccc2)S(=O)(=O)c2ccccc21 | inactive
23 | O=C(Nc1nc(-c2ccccc2)cs1)c1ccccc1[N+](=O)[O-] | 2.44 µM (active)
24 | O=C(Nc1ccc2oc(-c3cccc4c(Br)cccc34)nc2c1)c1cccnc1 | inactive
25 | C/C(=C\c1ccc2c(c1)OCO2)C1Nc2cccc3cccc(c23)N1 | 3.07 µM (active)
26 | Cc1cc(C)cc(NC(=O)C(CC(C)C)NC(=O)C2CCCCC2)c1 (stereo not drawn) | inactive
27 | COC(=O)c1ccc(NC(=O)CC2C(=O)N(c3ccccc3)C(=O)N2Cc2cccs2)cc1 (stereo not drawn) | inactive
28 | COc1ccc(NC(=O)Nc2cccc(-c3noc(C)n3)c2)cc1 | inactive
29 | COc1ccc(CNC(=O)c2nnn(CC(=O)Nc3cc(C)cc(C)c3)c2N)cc1 | inactive
30 | C=C1Cc2c(Cl)cc3[nH]c4c5c3c2[C@@]2(O)[C@@H]1C[C@@H]2C(C)(C)O[C@H]5[C@@H]1CC[C@@]2(O)[C@@]35O[C@@H]3[C@@H](O)[C@@H](C(=O)O)O[C@H]5CC[C@]2(C)[C@@]41C | 3.86 µM (active)
31 | Cc1ccc2cccc(NS(=O)(=O)c3ccccc3[N+](=O)[O-])c2n1 | 4.33 µM (active)
32 | CCOC(=O)CN(Cc1ccccc1)C(C(=O)NC1CCCCC1)c1ccc(C)cc1 (stereo not drawn) | inactive
33 | COc1cc(O)c2c(c1)oc(=O)c1c3cc(O)c(O)cc3oc21 | 1.09 µM (active)
